Measurements from PubChem BioAssay (Tox21).
Unmarked numbers belong to inactive results. Records with an inconclusive call do not appear. Entries that show only a call come without a potency. The source made the active and inactive calls. Unless noted, calls follow the shape of the dose curve; as a rule, active = well fitted curve in the direction sought with a large enough effect in the repeat runs; inconclusive = weak or mixed curves; inactive = no such curve, though single readings can be large; an effect the other way counts as inactive or inconclusive.

How the values were obtained:
[1] = qHTS assay to identify small molecule antagonists of the estrogen related receptor (ERR) signaling pathway from Tox21 library - cell viability counter screen (AID 1224834); also: nearly all actives have a fitted effect of over 30% in size
Method in brief: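 Compounds in DMSO were pinned onto ERR cells that had been incubated for 6 h, and the plates were held at 37 C for 17.5 h. CellTiter-Fluor reagent was then added and fluorescence was measured after 30 min.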

[2] = biological target: Luciferin 4-monooxygenase (Photinus pyralis) (UniProt P08659); assay: qHTS assay to identify small molecule inhibitors of firefly luciferase (AID 1224835); also: nearly all actives have a fitted effect of over 25% in size; also: potency is read from the fitted curve at half-maximal effect
Sequence of Luciferin 4-monooxygenase (Photinus pyralis) (P08659 whole entry, looked up): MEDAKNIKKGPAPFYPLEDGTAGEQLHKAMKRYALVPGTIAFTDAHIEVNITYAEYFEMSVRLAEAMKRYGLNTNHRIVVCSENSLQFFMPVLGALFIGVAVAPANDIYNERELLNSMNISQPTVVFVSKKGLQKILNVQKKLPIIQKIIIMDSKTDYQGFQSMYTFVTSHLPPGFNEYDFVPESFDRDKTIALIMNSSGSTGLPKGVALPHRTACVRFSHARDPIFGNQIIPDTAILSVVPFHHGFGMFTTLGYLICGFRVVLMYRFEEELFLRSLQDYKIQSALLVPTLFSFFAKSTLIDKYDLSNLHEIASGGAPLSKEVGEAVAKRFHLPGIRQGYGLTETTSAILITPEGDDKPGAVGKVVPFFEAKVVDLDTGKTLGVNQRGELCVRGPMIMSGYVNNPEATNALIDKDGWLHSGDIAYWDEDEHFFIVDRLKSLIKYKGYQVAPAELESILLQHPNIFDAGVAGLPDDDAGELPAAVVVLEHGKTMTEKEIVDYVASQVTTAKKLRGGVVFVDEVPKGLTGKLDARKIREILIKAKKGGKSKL
Method in brief: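 Biochemical qHTS: compounds run as interplate titrations against purified firefly enzyme, with D-luciferin and ATP each at its KM concentration. Light output recorded by CCD imaging.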

[3] = qHTS assay to identify small molecule agonists of the constitutive androstane receptor (CAR) signaling pathway - cell viability counter screen (AID 1224836); also: nearly all actives have a fitted effect of over 45% in size
Method in brief: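 Compound titrations (15 concentrations) went onto HepG2-CYP2B6-hCAR cells 4 h after seeding, alongside PK11195 at a final 0.75 uM; a 23 h, 37 C/5% CO2 incubation preceded CellTiter-Fluor viability measurement.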

[4] = qHTS assay to identify small molecule antagonists of the constitutive androstane receptor (CAR) signaling pathway - cell viability counter screen (AID 1224837); also: nearly all actives have a fitted effect of over 45% in size
Method in brief: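 Cells are seeded, rested 4 hr at 37 C/5% CO2, dosed with compound (15-point series) and 50 nM CITCO, incubated a further 23 hr, and then CellTiter-Fluor reagent is added before fluorescence is read. The line is HepG2 with stable hCAR and CYP2B6-2.2kb.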

[5] = biological target: Nuclear receptor subfamily 1 group I member 3 (Homo sapiens) (UniProt Q14994); assay: qHTS assay to identify small molecule antagonists of the constitutive androstane receptor (CAR) signaling pathway (AID 1224838);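 also: HepG2 cells stably expressing hCAR with CYP2B6 luciferase reporter stimulated by CITCO; nearly all actives have a fitted effect of over 40% in size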
Sequence of Nuclear receptor subfamily 1 group I member 3 (Homo sapiens) (Q14994 whole entry, looked up): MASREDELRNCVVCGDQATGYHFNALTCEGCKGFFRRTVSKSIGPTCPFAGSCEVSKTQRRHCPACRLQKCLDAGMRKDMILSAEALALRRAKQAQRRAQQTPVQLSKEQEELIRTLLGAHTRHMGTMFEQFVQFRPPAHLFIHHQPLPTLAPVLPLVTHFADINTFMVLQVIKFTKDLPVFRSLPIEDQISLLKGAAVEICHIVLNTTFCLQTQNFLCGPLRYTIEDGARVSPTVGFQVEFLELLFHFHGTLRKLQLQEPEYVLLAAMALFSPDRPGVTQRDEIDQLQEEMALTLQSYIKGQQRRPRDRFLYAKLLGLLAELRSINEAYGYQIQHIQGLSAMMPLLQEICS
Method in brief: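 Luminescence from a CYP2B6-2.2kb promoter reporter in hCAR-expressing HepG2 cells reflects CAR signaling. Cells received compounds at 15 concentrations and 50 nM CITCO (final), then incubated 24 h at 37 C/5% CO2.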

[6] = biological target: Nuclear receptor subfamily 1 group I member 3 (Homo sapiens) (UniProt Q14994); assay: qHTS assay to identify small molecule agonists of the constitutive androstane receptor (CAR) signaling pathway (AID 1224839); also: nearly all actives have a fitted effect of over 15% in size; also: potency is read from the fitted curve at half-maximal effect;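 as to activation: HepG2 cells stably carrying human CAR and a CYP2B6 luciferase reporter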
Method in brief: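 In this screen, CAR-driven CYP2B6 promoter activity is measured by luminescence in HepG2-CYP2B6-hCAR cells after 24 h with test compounds and 0.75 uM PK11195 (final concentration).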

[7] = qHTS assay to identify small molecule antagonists of the estrogen related receptor signaling pathway with the pleiotropic PPARgamma coactivator (PGC) from Tox21 10K library - cell viability counter screen (AID 1224840; active = well fitted cell-killing curve with a large enough effect in the repeat runs, not every such curve was filed as active; also: nearly all actives have a fitted effect of over 40% in size)
Method in brief: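 Cell viability is measured by CellTiter-Fluor fluorescence in PGC/ERR cells that receive compounds after a 6-hour attachment period and are then incubated 17.5 hours at 37 C.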

[8] = qHTS assay to identify small molecule antagonists of the estrogen related receptor signaling pathway with the pleiotropic PPARgamma coactivator (PGC) from Tox21 10K library (AID 1224841; call rule not given here; also: actives are mostly falling curves and most rising ones were filed inactive; nearly all actives have a fitted effect of over 50% in size)
Method in brief: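 Cells stably carrying the PGC/ERR reporter, seeded at 2,000 per well, received pin-transferred compounds 6 h post-plating. Exposure lasted 18 h at 37 C. Signal: One-Glo luminescence.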

[9] = qHTS assay to identify small molecule agonists of the estrogen related receptor signaling pathway with the pleiotropic PPARgamma coactivator (PGC) from Tox21 10K library (AID 1224842); also: nearly all actives have a fitted effect of over 15% in size
Method in brief: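 PGC/ERR reporter cell line, 2,000 cells per well, incubated 6 h at 37 C before 23 nL compound in DMSO was added. After 18 h at 37 C, One-Glo luminescence read following 30 min at room temperature.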

[10] = biological target: Thyrotropin receptor (Homo sapiens) (UniProt P16473); assay: qHTS assay to identify small molecule agonists of the thyroid stimulating hormone receptor (TSHR) signaling pathway (AID 1224843; calls by dose curve; also: nearly all actives have a fitted effect of over 45% in size)
Sequence of Thyrotropin receptor (Homo sapiens) (P16473 whole entry, looked up): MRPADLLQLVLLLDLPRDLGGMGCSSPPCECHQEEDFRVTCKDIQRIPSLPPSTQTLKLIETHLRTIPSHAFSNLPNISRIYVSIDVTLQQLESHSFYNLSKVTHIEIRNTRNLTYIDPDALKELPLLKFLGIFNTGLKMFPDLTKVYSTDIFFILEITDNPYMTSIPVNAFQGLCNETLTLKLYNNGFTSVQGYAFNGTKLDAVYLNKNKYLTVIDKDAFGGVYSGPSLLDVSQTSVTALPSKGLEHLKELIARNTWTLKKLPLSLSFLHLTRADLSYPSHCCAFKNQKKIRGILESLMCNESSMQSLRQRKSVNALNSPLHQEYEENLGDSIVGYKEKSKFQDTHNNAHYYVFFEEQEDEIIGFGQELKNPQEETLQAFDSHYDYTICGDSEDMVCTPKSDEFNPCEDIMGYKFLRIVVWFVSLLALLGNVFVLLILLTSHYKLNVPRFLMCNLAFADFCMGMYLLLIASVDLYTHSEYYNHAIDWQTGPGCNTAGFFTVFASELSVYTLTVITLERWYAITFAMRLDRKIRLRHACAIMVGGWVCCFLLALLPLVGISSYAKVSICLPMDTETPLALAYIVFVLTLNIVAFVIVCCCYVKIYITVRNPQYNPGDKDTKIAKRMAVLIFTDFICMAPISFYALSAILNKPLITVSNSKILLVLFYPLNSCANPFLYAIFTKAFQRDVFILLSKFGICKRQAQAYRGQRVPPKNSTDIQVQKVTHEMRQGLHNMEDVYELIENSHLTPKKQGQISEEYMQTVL
Method in brief: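 HEK293/TSHR, 800 cells/well; cpd 30 min RT; add cAMP-d2 + anti-cAMP-cryptate, 1 h RT; fluorescence read on plate reader. 15-pt titration, n=3.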

[11] = qHTS assay to identify small molecule agonists of the hypoxia (HIF-1) signaling pathway - cell viability counter screen (AID 1224844; calls by dose curve; also: nearly all actives have a fitted effect of over 50% in size)
Method in brief: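 Viability counter screen: HRE-bla ME-180 cells plated 5 hrs before compound addition, treated 17 hrs at 37C and 5% CO2, then CellTiter-Glo added after the FRET reporter read; luminescence after 30 min.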

[12] = qHTS assay to identify small molecule agonists of H2AX (AID 1224845; active = well fitted activation curve with a large enough effect in the signal ratio in the repeat runs, not every such curve was filed as active; the % refers to the signal ratio)
Method in brief: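 Wild-type CHO-K1 cells, plated overnight, exposed 3hr at 37C to 15 concentrations (0.76% DMSO final). Lysed, then HTRF anti-pH2AX (S139) cryptate and anti-H2AX-d2 antibodies, 24 hr room temperature; 665/620 nm emission read.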

[13] = qHTS assay to identify small molecule agonists of the hypoxia (HIF-1) signaling pathway (AID 1224846; active = well fitted activation curve with a large enough effect in the signal ratio in the repeat runs, not every such curve was filed as active; the % refers to the signal ratio)
Method in brief: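 Agonist mode reporter screen. ME-180 cells stably expressing bla under HRE control received test compounds in DMSO for 17 hrs (37C, 5% CO2), and beta-lactamase activity was then detected with the CCF4-AM FRET substrate.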

[14] = qHTS assay to identify small molecule agonists of H2AX - cell viability counter screen (AID 1224847; calls by dose curve; also: top concentration of the series differs between compounds; nearly all actives have a fitted effect of over 30% in size)
Method in brief: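 Read-out: CellTiter-Glo luminescence, 30 min RT. Cells: wild-type CHO-K1, 1000/well, 10% FBS, plated overnight at 37C. Treatment: 15 concentrations, 3 hr, 37C, 0.76% DMSO.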

[15] = qHTS assay to identify small molecule antagonists of the estrogen related receptor (ERR) signaling pathway from Tox21 library (AID 1224848); also: nearly all actives have a fitted effect of over 50% in size
Method in brief: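 Compounds dissolved in DMSO are pin-transferred onto ERR reporter cells (2,000 per well) that have settled for 6 h at 37 C. Plates then incubate 18 h at 37 C before ONE-Glo luciferase reagent and a luminescence read 30 min later.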

[16] = qHTS assay to identify small molecule agonists of the estrogen related receptor (ERR) signaling pathway from Tox21 library (AID 1224849; calls by dose curve; also: nearly all actives have a fitted effect of over 15% in size); settings: ERR reporter cell line, ONE-Glo luciferase, 18 h; at 92.4 µM (top of the series) unless noted
Method in brief: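 Quantitative HTS in agonist format: NTP ERR cell line, compounds transferred in DMSO after 6 h plating, 18 h incubation at 37 C, ONE-Glo luminescence endpoint.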

[17] = qHTS RealTime-Glo MT Cell Viability Assay in HepG2 cells - 24 hour (AID 1224867); also: nearly all actives have a fitted effect of over 50% in size
Method in brief: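 HepG2 cells (600/well) were dispensed with RealTime-Glo reagents, incubated 5 h at 37 °C, then treated with compounds in DMSO for up to 40 h. Nonlytic NanoLuc luminescence reflecting viable cells was read at each stated time point.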

[18] = qHTS RealTime-Glo MT Cell Viability Assay in HEK293 cells - 32 hour (AID 1224868)
Method in brief: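 HEK293 cells seeded with NanoLuc/prosubstrate reagent, rested 5 h at 37 C, then dosed and kept at 37 C up to 40 h. Nonlytic real-time luminescence from viable cells read at 0, 8, 16, 24, 32 and 40 h.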

[19] = A CellTox Green Cytotoxicity Assay to monitor cytotoxicity in HEK293 cells - 0 hour (AID 1224869); also: nearly all actives have a fitted effect of over 50% in size
Method in brief: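 Dead-cell fluorescence measured kinetically: asymmetric cyanine dye, HEK293, 600 cells/well, 5 h settle, 23 nL cpd/DMSO, 37 C, reads 0–40 h every 8 h.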

SMILES	Potency [1]	Potency [2]	outcome [3]	outcome [4]	Potency [5]	Potency [6]	outcome [7]	Potency [8]	Potency [9]	outcome [10]	Potency [11]	outcome [12]	outcome [13]	Potency [14]	Potency [15]	activity change, positive = activation [16]	outcome [17]	Potency [18]	Potency [19]
C#CC(C)(O)CC(C)C (stereo not given)	inactive	inactive	inactive	inactive	inactive	inactive	inactive	inactive	inactive	inactive	inactive	inactive	inactive	inactive	inactive	13.6%	inactive	inactive	inactive
Cn1cnc2c(=O)[nH]c(N)nc21	inactive	inactive	inactive	inactive	inactive	inactive	inactive			inactive	inactive	inactive	inactive	inactive			inactive	inactive	inactive
CCOC(=O)Cn1c(=O)sc2cccc(Cl)c21	inactive	inactive	inactive	inactive	inactive	54.5 µM (active)	inactive	inactive	inactive		inactive	inactive	inactive	inactive	inactive	-12%			inactive
O=C(O)c1cccc(C(=O)O)n1	inactive	inactive	inactive	inactive	inactive	inactive	inactive	inactive	inactive	inactive		inactive	inactive	inactive	inactive	2.2%	inactive	inactive	inactive
CCCCc1ccc2cccc(S(=O)(=O)O)c2c1	inactive	inactive	inactive	inactive	inactive	inactive	inactive	inactive	inactive	inactive	inactive	inactive	inactive	inactive	inactive	-0.296%	inactive	inactive	inactive
OCC(CO)(CO)COCC(CO)(CO)CO	inactive	inactive	inactive	inactive	inactive	inactive	inactive			inactive	inactive	inactive	inactive	inactive			inactive	inactive	inactive
COc1ccc2cc(C=O)ccc2c1	inactive	34.7 µM (active)	inactive	inactive	inactive	inactive	inactive	inactive	inactive	inactive		inactive	inactive	inactive	inactive	3.74% [at 42.5 µM]	inactive	inactive	inactive
